The text below walks through data of PubChem BioAssay (EPA / NIEHS).

Values joined by “and” are separate entries in the source; they are usually repeats but may differ in a detail not shown here. Equal values may be shown once. Results filed as inconclusive are left out. More than one record can exist for a structure, and the calls need not agree. Active and inactive are the calls of the source. How the source made its calls: active means hit-call score of the fitted dose curve at least 0.9, where 1 is the maximum; inconclusive means response in the unintended direction; inactive means score below 0.9.

Assay [1] has as its system zebrafish Estrogen Receptor (ER2b), gene 317733. Kind of assay: ATG_zfER2b_XSP2: Attagene TRANS-FACTORIAL Multi-Species (XSP2) HepG2 Assay for zebrafish Estrogen Receptor (ER2b) (AID 2283823).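 Further: fitted upward as reporter gain over DMSO so potency reflects activation.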 An outline of the steps:
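HepG2 human liver cells transiently transfected with multiplexed GAL4-UAS reporter units expressing chimeric NR-Gal4 proteins; compounds dosed for 24 h. Reporter mRNA quantified by RT-PCR, 6-FAM labelling and capillary electrophoresis; gain-of-signal fitted against DMSO baseline.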

The target in assay [2] is Estrogen receptor (Homo sapiens) (UniProt P03372). Kind of assay: ATG_hERa_XSP2: Attagene TRANS-FACTORIAL Multi-Species (XSP2) HepG2 Assay for human Estrogen Receptor (ERa) (AID 2283827). The protocol:
(§1) ATG_XSP2_multi-species_TRANS is a cell-based, multiplexed assay created by modifying the existing Attagene TRANS-FACTORIAL system to include a panel of nuclear receptors from some or all the following species: human (Homo sapiens), mouse (Mus musculus), frog (Xenopus laevis), zebrafish (Danio rerio), chicken (Gallus gallus), and turtle (Chrysemys picta). The ECOTOX-FACTORIAL format uses HepG2, a human liver cell line, with measurements taken at 24 hours after chemical dosing in a 24-well plate. Xsp2 included 3 nM 6-alpha-fluorotestosterone and 1.5 nM norgestrel to stimulate the androgen receptor.ATG_hERa_XSP2 is one of 29 assay components measured or calculated from the ATG_XSP2_multi-species_TRANS assay. It is designed to make measurements of mRNA induction, a form of inducible reporter, as detected with fluorescence intensity signals by Reverse transcription polymerase chain reaction (RT-PCR) and Capillary electrophoresis technology.The assay endpoint ATG_hERa_XSP2 was analyzed in the positive analysis fitting direction relative to DMSO as the negative control and baseline of activity. Using a type of inducible reporter, measures of mRNA for gain-of-signal activity can be used to understand the reporter gene at the transcription factor-level as they relate to the gene ER. Furthermore, this assay endpoint can be referred to as a primary readout, because this assay has produced multiple assay endpoints where this one serves a reporter gene function. To generalize the intended target to other relatable targets, this assay endpoint is annotated to the nuclear receptor intended target family, where the subfamily is steroidal.
Human liver HepG2 cells are transiently transfected with multiple reporter transcription units (MRTUs) in 6-well plates using FuGene 6 reagent (Roche; 3 ml FuGene/1 mg DNA). The MRTU constructs are regulated by a cis-regulating element (promoter). […] A major difference between the CIS and TRANS system is that in CIS activities of endogenous TFs are measured, whereas the TRANS assay evaluates changes in activities of exogenous, chimeric NR-Gal4 proteins. […] At the end of 24 hour incubation, total RNA was isolated using TriZol reagent (Invitrogen). The isolated RNA is then reverse-transcribed using oligo(dT) primer and Mo-MLV reverse transcriptase (Invitrogen) with DNAse I (Ambion) treatment for 30 min. […] The fragments were purified using Qiaquick PCR columns (Qiagen), analyzed on an ABI 3130xL genetic analyzer (Applied Biosystems) with peak positions identified by using a set of X-rhodamine (ROX)-labeled MapMarker1000 molecular weight standards (BioVentures). […]

Assay [3] relates to frog Estrogen Receptor (ER2), gene 100174814. The assay can be described thus: ATG_frER2_XSP2: Attagene TRANS-FACTORIAL Multi-Species (XSP2) HepG2 Assay for frog Estrogen Receptor (ER2) (AID 2283828). An outline of the steps: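 Read-out: reporter transcript levels by RT-PCR with 6-FAM primer extension, HpaI digestion and capillary electrophoresis, scored as induction over DMSO control. Transfected HepG2 carrying Xenopus ER2–GAL4 chimera; compounds incubated 24 h.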

Assay [4] has as its target Peroxisome proliferator-activated receptor gamma (Homo sapiens) (UniProt P37231). The assay can be described thus: ATG_hPPARg_XSP2: Attagene TRANS-FACTORIAL Multi-Species (XSP2) HepG2 Assay for human Peroxisome Proliferator-activated Receptor gamma (PPARg) (AID 2283829).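 Further: actives raise reporter mRNA above DMSO so AC50 reflects PPARg activation.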 The essentials: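 Reporter transcripts were measured by RT-PCR, fluorescent labeling, HpaI digestion and capillary electrophoresis, relative to DMSO, 24 h post-dosing. Transiently transfected HepG2 expressed NR-Gal4 chimeras regulating GAL4-UAS reporters; medium contained 3 nM 6-alpha-fluorotestosterone plus 1.5 nM norgestrel.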

Assay [5] deals with mouse Peroxisome Proliferator-activated Receptor gamma (PPARg), Pparg (gene 19016) (UniProt P37238). Kind of assay: ATG_mPPARg_XSP2: Attagene TRANS-FACTORIAL Multi-Species (XSP2) HepG2 Assay for mouse Peroxisome Proliferator-activated Receptor gamma (PPARg) (AID 2283830).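 Further: hits are gains in reporter mRNA above DMSO so AC50 marks activation.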 The protocol: as §1, with “receptor.ATG_mPPARg_XSP2” for “receptor.ATG_hERa_XSP2”, “ATG_mPPARg_XSP2” for “ATG_hERa_XSP2”, “PPARg.” for “ER.”, “non-steroidal.” for “steroidal.”
Human liver HepG2 cells are transiently transfected with multiple reporter transcription units (MRTUs) in 6-well plates using FuGene 6 reagent (Roche; 3 ml FuGene/1 mg DNA). The MRTU constructs are regulated by a cis-regulating element (promoter). […] A major difference between the CIS and TRANS system is that in CIS activities of endogenous TFs are measured, whereas the TRANS assay evaluates changes in activities of exogenous, chimeric NR-Gal4 proteins. […] At the end of 24 hour incubation, total RNA was isolated using TriZol reagent (Invitrogen). The isolated RNA is then reverse-transcribed using oligo(dT) primer and Mo-MLV reverse transcriptase (Invitrogen) with DNAse I (Ambion) treatment for 30 min. The one-tenth of the produced cDNA was amplified by PCR using Taq DNA polymerase (Invitrogen) and two reporter sequence-specific primers. The PCR products were fluorescently labeled by primer extension with 6-arboxyfluorescein (6-FAM) 5'-labeled reporter sequence-specific primer (2 min at 95 C, 20 s at 68 C and 10 min at 72 C) and these products were digested with 5U of HpaI (New England Biolabs) for 2h at 37 C. The fragments were purified using Qiaquick PCR columns (Qiagen), analyzed on an ABI 3130xL genetic analyzer (Applied Biosystems) with peak positions identified by using a set of X-rhodamine (ROX)-labeled MapMarker1000 molecular weight standards (BioVentures). The raw capillary electrophoresis data was processed using Attagraph software (Attagene).

Assay [6] addresses Nuclear receptor subfamily 1 group I member 2 (Mus musculus) (UniProt O54915). The assay can be described thus: ATG_mPXR_XSP2: Attagene TRANS-FACTORIAL Multi-Species (XSP1) HepG2 Assay for mouse Pregnane X Receptor (PXR) (AID 2283831). The essentials:
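Reporter transcripts measured after 24 h dosing by RT-PCR with 6-FAM labelling, HpaI digestion and capillary electrophoresis. Transiently transfected HepG2 with NR-Gal4 chimeras; increase over DMSO baseline scored.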

The subject of assay [7] is zebrafish Peroxisome Proliferator-activated Receptor gamma (PPARg), gene 557037. The assay can be described thus: ATG_zfPPARg_XSP2: Attagene TRANS-FACTORIAL Multi-Species (XSP2) HepG2 Assay for zebrafish Peroxisome Proliferator-activated Receptor gamma (PPARg) (AID 2283833).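 Further: actives increase reporter signal over DMSO so AC50 reflects activation.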 An outline of the steps: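 After 24 h chemical exposure, RNA from transiently transfected HepG2 (chimeric NR-Gal4 TRANS reporters) was reverse-transcribed, PCR-amplified, 6-FAM-labelled, HpaI-cut and sized by capillary electrophoresis. Induction was scored in the positive direction relative to DMSO.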

The subject of assay [8] is zebrafish Androgen Receptor (AR), gene 100005148. The assay can be described thus: ATG_zfAR_XSP2: Attagene TRANS-FACTORIAL Multi-Species (XSP2) HepG2 Assay for zebrafish Androgen Receptor (AR) (AID 2283825).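 Further: hits raise reporter mRNA above DMSO so AC50 reflects agonist-type gain.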 The essentials:
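After 24 h compound exposure in medium with 3 nM 6-alpha-fluorotestosterone plus 1.5 nM norgestrel, HepG2 cells carrying zebrafish AR–GAL4 reporter constructs were assessed for reporter mRNA gain by RT-PCR and capillary electrophoresis.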

The target in assay [9] is zebrafish Thyroid Hormone Receptor alpha (TRa), thraa (gene 30670) (UniProt Q98867). Kind of assay: ATG_zfTRa_XSP2: Attagene TRANS-FACTORIAL Multi-Species (XSP1) HepG2 Assay for zebrafish Thyroid Hormone Receptor alpha (TRa) (AID 2283832).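 Further: actives raise zebrafish TRa-Gal4 reporter transcript above DMSO baseline.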 As to the method: as §1, with “receptor.ATG_zfTRa_XSP2” for “receptor.ATG_hERa_XSP2”, “ATG_zfTRa_XSP2” for “ATG_hERa_XSP2”, “Using a type of inducible reporter, measures of mRNA for gain-of-signal activity can be used to understand the reporter gene at the transcription factor-level as they relate to the gene ER.” left out, “To generalize the intended target to other relatable targets, this assay endpoint is annotated to the nuclear receptor intended target family, where the subfamily is steroidal.” left out

For assay [10], the system named is frog Androgen Receptor (AR), gene 399456. The assay can be described thus: ATG_frAR_XSP2: Attagene TRANS-FACTORIAL Multi-Species (XSP2) HepG2 Assay for frog Androgen Receptor (AR) (AID 2283824).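 Further: reporter mRNA from GAL4-UAS units driven by Xenopus AR-Gal4 chimera; actives raise reporter signal above DMSO so AC50 reflects agonist-like induction.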 The essentials: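 Reporter transcript induction, read by RT-PCR with fluorescent capillary electrophoresis, in human liver HepG2 cells carrying an exogenous Xenopus AR-Gal4 fusion and GAL4-driven reporters; chemical exposure 24 hours, activity scored upward against DMSO controls.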

One may read the AC50 as the concentration giving half of the maximal activity seen.

Chain of Peroxisome proliferator-activated receptor gamma (Homo sapiens) (P37231 whole entry, looked up, the tested form may be a part): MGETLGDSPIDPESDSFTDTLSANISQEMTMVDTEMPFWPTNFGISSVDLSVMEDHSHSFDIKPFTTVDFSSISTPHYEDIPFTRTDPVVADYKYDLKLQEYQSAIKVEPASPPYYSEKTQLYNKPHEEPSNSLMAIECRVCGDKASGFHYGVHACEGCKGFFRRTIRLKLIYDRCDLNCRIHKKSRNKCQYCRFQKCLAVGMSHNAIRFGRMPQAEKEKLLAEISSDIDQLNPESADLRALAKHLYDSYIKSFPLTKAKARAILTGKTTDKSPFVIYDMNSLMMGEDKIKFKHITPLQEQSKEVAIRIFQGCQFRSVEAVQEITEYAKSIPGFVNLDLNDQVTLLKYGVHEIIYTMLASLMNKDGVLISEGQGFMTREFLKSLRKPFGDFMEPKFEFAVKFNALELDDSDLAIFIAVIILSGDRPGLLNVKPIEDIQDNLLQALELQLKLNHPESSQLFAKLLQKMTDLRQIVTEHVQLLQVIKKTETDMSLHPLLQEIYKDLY
Chain of Nuclear receptor subfamily 1 group I member 2 (Mus musculus) (O54915 whole entry, looked up, the tested form may be a part): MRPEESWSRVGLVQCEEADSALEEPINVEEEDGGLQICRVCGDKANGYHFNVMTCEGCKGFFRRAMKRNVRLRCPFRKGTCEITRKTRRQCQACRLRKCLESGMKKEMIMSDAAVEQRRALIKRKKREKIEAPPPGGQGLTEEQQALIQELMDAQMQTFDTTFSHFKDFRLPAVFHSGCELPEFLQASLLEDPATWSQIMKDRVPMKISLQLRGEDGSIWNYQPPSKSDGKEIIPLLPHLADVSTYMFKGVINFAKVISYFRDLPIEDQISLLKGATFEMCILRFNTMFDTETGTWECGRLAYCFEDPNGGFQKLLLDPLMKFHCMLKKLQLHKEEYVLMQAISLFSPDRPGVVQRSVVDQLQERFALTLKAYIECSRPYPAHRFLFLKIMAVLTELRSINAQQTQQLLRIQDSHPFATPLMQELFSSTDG
Chain of Estrogen receptor (Homo sapiens) (P03372 whole entry, looked up): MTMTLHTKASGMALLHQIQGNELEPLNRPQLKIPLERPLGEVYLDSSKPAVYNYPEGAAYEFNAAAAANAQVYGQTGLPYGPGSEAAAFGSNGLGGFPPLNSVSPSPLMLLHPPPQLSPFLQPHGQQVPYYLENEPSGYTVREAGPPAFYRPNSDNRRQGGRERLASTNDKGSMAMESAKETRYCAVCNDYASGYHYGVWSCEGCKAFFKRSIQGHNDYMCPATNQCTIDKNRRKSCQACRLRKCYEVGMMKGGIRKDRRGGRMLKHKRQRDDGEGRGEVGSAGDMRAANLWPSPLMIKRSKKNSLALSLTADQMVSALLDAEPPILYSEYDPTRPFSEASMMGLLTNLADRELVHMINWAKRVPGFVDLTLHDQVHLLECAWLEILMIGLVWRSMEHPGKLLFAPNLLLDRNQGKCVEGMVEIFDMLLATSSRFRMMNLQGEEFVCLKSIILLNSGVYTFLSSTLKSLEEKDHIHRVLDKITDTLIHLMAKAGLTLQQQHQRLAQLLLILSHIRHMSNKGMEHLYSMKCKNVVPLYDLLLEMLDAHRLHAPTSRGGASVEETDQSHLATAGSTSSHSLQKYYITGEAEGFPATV
Chain of mouse Peroxisome Proliferator-activated Receptor gamma (PPARg), Pparg (gene 19016) (P37238 whole entry, looked up): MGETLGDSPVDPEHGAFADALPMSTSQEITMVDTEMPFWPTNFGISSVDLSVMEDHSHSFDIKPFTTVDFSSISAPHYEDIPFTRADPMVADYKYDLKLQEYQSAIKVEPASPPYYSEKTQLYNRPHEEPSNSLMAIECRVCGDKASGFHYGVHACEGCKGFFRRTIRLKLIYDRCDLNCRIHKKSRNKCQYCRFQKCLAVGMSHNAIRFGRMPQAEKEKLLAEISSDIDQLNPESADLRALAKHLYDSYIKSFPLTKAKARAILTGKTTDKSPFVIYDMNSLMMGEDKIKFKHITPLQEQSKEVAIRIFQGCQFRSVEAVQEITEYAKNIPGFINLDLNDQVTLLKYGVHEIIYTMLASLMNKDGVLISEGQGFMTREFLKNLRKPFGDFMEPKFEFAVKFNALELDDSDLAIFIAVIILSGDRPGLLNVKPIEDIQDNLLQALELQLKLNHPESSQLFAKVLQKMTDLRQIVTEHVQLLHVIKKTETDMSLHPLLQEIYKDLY
Chain of zebrafish Thyroid Hormone Receptor alpha (TRa), thraa (gene 30670) (Q98867 whole entry, looked up, the tested form may be a part): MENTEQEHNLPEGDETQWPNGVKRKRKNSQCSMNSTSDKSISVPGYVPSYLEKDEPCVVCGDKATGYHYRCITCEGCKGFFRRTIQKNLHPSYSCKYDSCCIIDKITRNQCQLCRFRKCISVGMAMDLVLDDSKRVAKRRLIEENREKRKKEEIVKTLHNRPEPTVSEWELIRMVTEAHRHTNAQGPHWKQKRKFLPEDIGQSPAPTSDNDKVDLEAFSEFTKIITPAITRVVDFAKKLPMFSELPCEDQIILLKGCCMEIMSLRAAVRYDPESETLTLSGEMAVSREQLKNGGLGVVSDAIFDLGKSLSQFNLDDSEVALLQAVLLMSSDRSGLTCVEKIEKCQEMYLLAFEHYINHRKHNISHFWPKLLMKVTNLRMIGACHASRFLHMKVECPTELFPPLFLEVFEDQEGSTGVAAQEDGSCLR

For `CC(=O)C(C)=CC1C(C)=CCCC1(C)C` (stereo unspecified), the AC50 in [1] is 32 µM (active) and 29.8 µM (active); in [2], 19.8 µM (active) and 21.3 µM (active); in assay [3], 27.7 µM (active) and 14.7 µM (active); in assay [4], 64.4 µM (active); in [5] it was 146 µM (active) and 25.2 µM (active); in assay [6] it was 8.16 µM (active) and 12.9 µM (active). In addition, the result in assay [4] and in [7] was inactive.
In the case of `C=CCOC(=O)c1ccccc1C(=O)OCC=C`, the AC50 in assay [1] is 139 µM (active) and 78.9 µM (active); in assay [2] it was 53.5 µM (active) and 100 µM (active); in assay [3], 51.2 µM (active); in assay [4], 43.7 µM (active); in [5], 44.1 µM (active); in assay [6], 27.5 µM (active). The molecule was classed as inactive in assay [8], in [3], in [4], in assay [5], in assay [6] and in [9]. Moreover, the molecule was called inactive in assay [7].
For `CCCc1cc(=O)[nH]c(=S)[nH]1`, the outcome in [1], in assay [10], in assay [8], in [2], in assay [4] and in assay [5] was inactive. The outcome in assay [6] and in assay [7] was inactive.
Regarding `CC(C)(C)c1cc(O)c(C(C)(C)C)cc1O`, the AC50 is 49.3 µM (active) in assay [1], 42.7 µM (active) in assay [4] and 57.5 µM (active) in assay [5]. Also, the molecule was classed as inactive in [2], in assay [3], in [9] and in [7].
